# Sampled rows, rich in hits. Any-hit rate of the full collection: about 3.5%.
# FBW7 activator: human FBW7 E3 ligase activation, primary screen; AlphaScreen FBW7–phospho-cyclin E peptide binding, activator screen; normalized activity (activation), % at 26.1 µM; 650,000 tested, 0.13% active; AID 1259310; in the data active = normalized activity above about 1.9%;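 note: purified mutant Fbw7 with reduced substrate affinity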
# GPR151 ag: human GPR151 activation. Q8TDV0. PathHunter beta-arrestin GPR151 cells, luminescence. activation, % at 11.2 µM. 650,000 tested, 1% active. AID 1508602; in the data active = activation above about 4.9%;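 note: 0% = median of compound wells and 100% = cells with positive control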
# MITF primary: human MITF inhibition, primary screen. AlphaScreen MITF homodimerization, bead proximity signal. 650,000 tested, 0.91% active. AID 1259374. inhibition, % at 2.6 µM. O75030; in the data active = inhibition above about 50%;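 note: 0% = vehicle wells with protein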
# Target sequence (O75030 whole entry, looked up): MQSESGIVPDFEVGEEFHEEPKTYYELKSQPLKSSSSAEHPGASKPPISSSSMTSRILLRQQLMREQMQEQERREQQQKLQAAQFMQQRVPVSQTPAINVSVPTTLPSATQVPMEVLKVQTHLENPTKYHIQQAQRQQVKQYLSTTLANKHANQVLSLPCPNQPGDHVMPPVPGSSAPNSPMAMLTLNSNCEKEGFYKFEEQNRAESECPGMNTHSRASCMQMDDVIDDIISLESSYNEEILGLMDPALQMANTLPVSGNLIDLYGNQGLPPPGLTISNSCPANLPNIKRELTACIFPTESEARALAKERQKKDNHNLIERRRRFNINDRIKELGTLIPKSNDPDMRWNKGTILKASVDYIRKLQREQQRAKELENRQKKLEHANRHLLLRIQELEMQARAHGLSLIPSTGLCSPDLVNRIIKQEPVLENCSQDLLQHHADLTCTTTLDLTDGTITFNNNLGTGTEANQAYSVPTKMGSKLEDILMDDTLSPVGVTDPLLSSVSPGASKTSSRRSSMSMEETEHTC
# TEAD-YAP block: TEAD-YAP interaction inhibition; HEK-TIYL cells, TEAD-Gal4/YAP UAS-luciferase luminescence; inhibition, % at 9.12 µM; 640,000 tested, 1.4% active; AID 1259422; in the data active = inhibition above about 32%;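 note: 0% = median of test compound wells and 100% = reference inhibitor wells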
# GPR151 confirm: confirmation of human GPR151 activators. 6,700 tested, under 10 active. activation, % at 11.2 µM. GPR151 PathHunter beta-arrestin cells, luminescence, 90 min; % of EA-reagent control over plate median. shares compounds with GPR151 ag;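 active = mean percent activation across replicates above the confirmation screen cutoff of 4.91%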
# GPR119 counter: counter-screen for GPR151 activators: effect on human GPR119 | shares compounds with GPR151 ag | GPR119 PathHunter beta-arrestin cells, luminescence, 90 min; 0 = compound-well median, 100 = enzyme-acceptor control | activation, % at 11.2 µM | 6,700 tested, 0.3% active | AID 1508611;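 active = mean percent activation in the counterscreen above 29.09%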;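 note: counterscreen on off-target GPR119 to flag nonselective hits from the GPR151 activator screen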
# * marks the source's active call; other numbers are inactive results; . = no result shown.
SMILES,FBW7 activator,GPR151 ag,MITF primary,TEAD-YAP block,GPR151 confirm,GPR119 counter
O=C(N/N=C/c1cccc2ccccc12)c1ccncc1,0,2,2,5,.,.
O=C(CN1C(=O)S/C(=C\c2cccs2)C1=O)N1CCCC1,0,5.5*,14,-3,0,3
O=C(O)c1c(O)c2ccccc2[nH]c1=O,0,-1,9,3,.,.
CCOC(=O)N1CCN(S(=O)(=O)c2ccc(C(=O)Nc3ccc4nc(C)sc4c3)cc2)CC1,0,0,10,27,.,.
CN1C(=O)N(CC(=O)c2ccccc2F)C(=O)C12CCCCC2,0,-1,20,-12,.,.
Cc1ccc(C)c(NC(=O)C(NNC(=O)c2cccc([N+](=O)[O-])c2)c2ccccc2)c1 (stereo not drawn),0,-1,-8,2,.,.
Cc1nn(C)c(C)c1-c1nc2c(NCc3cccnc3)ncnc2n1C(C)C,1,7.1*,12,-4,-1,-13
Cc1ccc(S(=O)(=O)Nc2ccc(NC(=O)/C=C/c3ccc4c(c3)OCO4)cc2)cc1,0,7.6*,17,7,1,-8
Nc1nc2n(n1)C(c1cccc(Cl)c1)CC(c1ccccc1)N2 (stereo not drawn),0,0,16,0,.,.
Cn1c(SCC(=O)c2cccc(Br)c2)nnc1-c1ccccn1,0,4.9*,-2,-2,0,2
CN1C(=O)[C@H]2CN(C(=O)c3ccc(-c4ccccc4)cc3)CCN2C(=O)[C@@H]1CO,0,-1,16,7,.,.
Cc1c(C(=O)C(=O)NC(C)C)c2ccccc2n1C,0,6.3*,6,-2,0,3
CC(C)CC(N=Cc1c(O)c2ccccc2oc1=O)C(=O)O (stereo not drawn),0,5.5*,-5,-6,0,11
CCCCCCCC1=NN2C(=N)/C(=C/c3ccc(-c4ccccc4[N+](=O)[O-])o3)C(=O)N=C2S1,1,5.6*,5,-1,0,8
CCc1ccc(C(=O)/C=C/Nc2ccc(O)cc2)cc1,0,1,1,2,.,.
Cc1ccc(OCC(=O)Nc2ccc(Br)cn2)c(C)c1,0,8.3*,0,-19,-1,-10
CC(C)c1cc(CN2CCC(CO)(Cc3ccccc3)CC2)[nH]n1,0,0,-4,-3,.,.
COCCn1c(C)cc(/C=C2/C(=O)NC(=O)N(Cc3ccco3)C2=O)c1C,0,0,28,1,.,.
CCSc1nc2sccn2c(=O)c1C(=O)NCc1ncc(C(F)(F)F)cc1Cl,0,0,20,11,.,.
CCCCN1C(=O)C2C(C(=O)Nc3ccc(C)c(Cl)c3)C3C=CC2(O3)C1C(=O)NC1CCCCC1 (stereo not drawn),0,9.6*,-13,-5,0,3
CC1=C/C(=N/Nc2nc3ccccc3[nH]2)CC(C)(C)C1,-1,1,10,-22,.,.
CCCOC(=O)c1ccc(OCC(O)CN(CCO)CCO)cc1 (stereo not drawn),0,5.1*,-1,-7,-1,1
O=C(NC1(C(=O)Nc2ccc(Br)cc2)CCCCC1)c1cccc(O)c1,0,5.5*,4,9,0,-5
c1ccc(C(c2ccccc2)c2noc(C3CCNCC3)n2)cc1,0,6.9*,8,-5,-1,-5
COc1ccccc1CNC(=O)COc1ccc(Br)cc1Cl,0,12*,11,2,-1,-10
SMILES,FBW7 activator,GPR151 ag,MITF primary,TEAD-YAP block,GPR151 confirm,GPR119 counter
CC(C)(C)c1ccc(C(=O)Nc2ccc(S(=O)(=O)Nc3nccs3)cc2)cc1,0,1,-5,-6,.,.
NNC(=O)CCN1CCN(Cc2ccc3c(c2)OCO3)CC1,0,8.5*,-8,-4,1,-8
CCOC(=O)C1C(=O)C=C(c2ccc(C)cc2)CC1c1ccccc1OCC (stereo not drawn),0,5.3*,15,3,0,0
O=C(O)c1ccc(CNCc2ccc(Cl)cc2Cl)cc1,1,8.9*,19,15,-1,-15
CCOC(=O)C1=CS/C(=C2/C(=S)C(C)(C)N(C(=O)CC(C)C)c3ccc(OCC)cc32)S1,0,0,-4,7,.,.
O=C(Nc1nc(-c2ccccc2)cs1)c1cc([N+](=O)[O-])ccc1Br,0,-1,1,23,.,.
O=C1c2cccc(N3CCCC(C(=O)N4CCC[C@H]4CO)C3)c2C(=O)N1C1CCCC1 (stereo partly drawn),0,2,4,-31,.,.
CCCN(CCC)Cc1c(C(=O)O)nnn1-c1nonc1N,0,6.0*,8,0,-1,-4

# High-throughput results from PubChem.
